Hedgehog inh: Sonic Hedgehog pathway inhibition | Shh-LIGHT2 Gli-luciferase reporter, 30 h | inhibition, % (concentration not given with the values) | hit rate 2.1% among 22,000 | AID 2313;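 active means mean inhibition across valid replicates above about 65%, limit read from the data; inconclusive means mean under the limit, yet half or more replicates past it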;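 further: pathway switched on by Shh-conditioned medium diluted 1 in 25 in low serum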
NOMO-1 viab: STK33 inhibitor candidate reducing NOMO-1 cell viability. NOMO-1 AML viability, CellTiter-Glo luminescence, 72 h. inhibition, % (concentration not given with the values). hit rate 7.5% among 37,000. AID 2330; in the data active means inhibition above about 80%; inconclusive means no clear call, values can overlap the other calls
YB-1 expr inh: YB-1 expression inhibition. delta delta Cp (YB-1 minus CDIP) (test concentration not listed). AID 434959. hit rate 0.37% among 30,000. U2OS, qRT-PCR YB-1 vs CDIP delta delta Cp, 16 h; active compounds read high; zero = DMSO, each unit about twofold;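 active means delta delta Cp rounded down to an integer at or above 3, about 3 SD of DMSO wells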;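 further: higher means less YB-1 transcript or more CDIP transcript relative to DMSO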
PD-1 reversal: reversal of PD-1 mediated T-cell inhibition; 29,000 tested, under 10 active; activation, % (concentration not given with the values); primary human CD4 T cells, PD-L1 beads, CellTiter-Glo 96 h; AID 2316; call rule not given here
MITF inh: blocks MITF activity. TRPM1 promoter luciferase, luminescence, 24 h. inhibition, % (concentration not given with the values). hit rate 0.28% among 37,000. AID 2240; in the data active means inhibition above about 85%; inconclusive means no clear call, values can overlap the other calls; inactive means below about 68%;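 further: human melanocyte line stably carrying TRPM1 promoter luciferase reporter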
Of the large screens only hits and unclear results are named; the others gave an inactive call. An excerpt weighted towards active compounds, which were near 7.4% of everything screened.

O=C(O)c1ccc2nc(CCc3nc4ccc(C(=O)O)cc4[nH]3)[nH]c2c1	none (no result: Hedgehog inh)
O=C(CCN1C(=O)C2C3c4ccccc4C(c4ccccc43)C2C1=O)Oc1cccc2cccnc12 (centres undefined)	NOMO-1 viab 118 (no result: Hedgehog inh, YB-1 expr inh)
C[C@H]1CN([C@@H](C)CO)C(=O)c2cc(NS(=O)(=O)c3ccc(Cl)cc3)ccc2O[C@@H]1CN(C)Cc1ccc(Cl)c(Cl)c1	NOMO-1 viab 100
CCc1ccc(C(Nc2cc(C)ccn2)c2ccc3ccc(C)nc3c2O)cc1 (centres undefined)	NOMO-1 viab 89.2 (no result: Hedgehog inh, YB-1 expr inh, PD-1 reversal)
O=C(O)CCCCCC(=O)N/N=C/c1cc(Br)c(O)c(Br)c1	none (no result: Hedgehog inh, NOMO-1 viab, PD-1 reversal, MITF inh)
CC(C)(C)c1cc(O)c(C(C)(C)C)cc1O	Hedgehog inh 90, NOMO-1 viab 114 (no result: PD-1 reversal)
C[C@H](CO)N1C[C@H](C)[C@H](CN(C)Cc2ccc(Cl)c(Cl)c2)Oc2c(NC(=O)Nc3ccc(C(F)(F)F)cc3)cccc2C1=O	NOMO-1 viab 94.3
Cc1ccc(S(=O)(=O)N(C)C[C@@H]2Oc3c(NS(=O)(=O)c4cccs4)cccc3C(=O)N([C@@H](C)CO)C[C@H]2C)cc1	none
C[C@@H]1CN([C@H](C)CO)C(=O)Cc2cc(NC(=O)Nc3ccc(F)cc3)ccc2O[C@@H]1CN(C)Cc1ccc(Oc2ccccc2)cc1	NOMO-1 viab 114.1
Nc1cc(=O)[nH]c(=O)n1-c1ccc(Cl)cc1	none
COc1ccc(S(=O)(=O)N(C)C[C@H]2Oc3ccc(NS(=O)(=O)c4cn(C)cn4)cc3C(=O)N([C@@H](C)CO)C[C@H]2C)cc1	none
O=C1CC(SCc2ccc(Cl)cc2)C(=O)N1c1ccc(Br)cc1 (centres undefined)	Hedgehog inh 93.6
COc1cc(O)c(C(C)=O)c(OC)c1	none (no result: PD-1 reversal)
Cc1noc(C)c1S(=O)(=O)Nc1ccc2c(c1)C(=O)N([C@@H](C)CO)C[C@@H](C)[C@H](CN(C)Cc1ccc3c(c1)OCO3)O2	none
C[C@H](CO)N1C[C@H](C)[C@@H](CN(C)Cc2ccc(C(F)(F)F)cc2)Oc2ccc(NC(=O)Nc3ccc(F)cc3)cc2C1=O	NOMO-1 viab 119
Cc1nn(Cc2nc(C(C)(C)C)cs2)c(C)c1Br	none
C[C@@H]1CN([C@@H](C)CO)C(=O)c2cccc(NC(=O)Nc3ccccc3)c2O[C@@H]1CN(C)Cc1ccc(Cl)c(Cl)c1	NOMO-1 viab 116.1
COc1ccc(S(=O)(=O)N(C)C[C@@H]2Oc3c(NC(=O)Nc4ccc(C(F)(F)F)cc4)cccc3C(=O)N([C@H](C)CO)C[C@@H]2C)cc1	NOMO-1 viab 114
C[C@@H]1CN([C@H](C)CO)C(=O)c2cc(NS(=O)(=O)c3ccc(Cl)cc3)ccc2O[C@H]1CN(C)Cc1ccc(Cl)c(Cl)c1	none (no result: Hedgehog inh)
COc1ccccc1C1CCN(S(=O)(=O)c2ccccc2Br)CC1	none (no result: Hedgehog inh)
C[C@@H]1CN([C@@H](C)CO)C(=O)c2cccc(NC(=O)Nc3ccc(F)cc3)c2O[C@@H]1CN(C)Cc1ccncc1	none
C[C@H](CO)N1C[C@H](C)[C@H](CN(C)S(C)(=O)=O)Oc2ccc(NC(=O)C3CC3)cc2C1=O	none (no result: Hedgehog inh, PD-1 reversal)
CC(=O)NC(=O)NCc1ccccc1	none (no result: Hedgehog inh)
Cc1c(C2CCN(CCc3ccccc3)CC2)noc1-c1ccc(Cl)cc1	Hedgehog inh 77, NOMO-1 viab 93 (no result: PD-1 reversal)
C[C@H]1CN([C@@H](C)CO)C(=O)Cc2cc(NC(=O)CCCCCC(=O)Nc3ccccc3N)ccc2O[C@@H]1CN(C)Cc1ccc(Cl)c(Cl)c1	NOMO-1 viab 92 (no result: Hedgehog inh)
C[C@@H]1CN([C@@H](C)CO)C(=O)c2cc(NC(=O)Cc3ccccc3)ccc2O[C@H]1CN(C)Cc1ccc(-c2ccccc2)cc1	none
C[C@H]1CN([C@@H](C)CO)C(=O)Cc2cc(NC(=O)Nc3ccc(C(F)(F)F)cc3)ccc2O[C@H]1CN(C)Cc1ccc(Cl)c(Cl)c1	NOMO-1 viab 136, MITF inh 93
C[C@@H]1CN([C@H](C)CO)C(=O)Cc2cc(NC(=O)Nc3ccc(C(F)(F)F)cc3)ccc2O[C@H]1CN(C)Cc1ccc(Cl)c(Cl)c1	none
Fc1ccc(Nc2nc3ccccc3nc2Nc2ccc(F)cc2)cc1	NOMO-1 viab 135 (no result: Hedgehog inh)
COc1ccc(S(=O)(=O)N(C)C[C@@H]2Oc3c(NC(=O)Nc4ccc(C(F)(F)F)cc4)cccc3C(=O)N([C@@H](C)CO)C[C@@H]2C)cc1	NOMO-1 viab 93
Cn1c(=O)c2c(nc(NCC(O)c3ccccc3)n2Cc2ccc(F)cc2)n(C)c1=O (centres undefined)	NOMO-1 viab 95 (no result: Hedgehog inh, YB-1 expr inh)
C[C@@H]1CN([C@@H](C)CO)C(=O)c2cc(NC(=O)Nc3ccc(F)cc3)ccc2O[C@@H]1CN(C)Cc1ccc2c(c1)OCO2	none
CCOC(=O)COc1c(C#N)sc2c1c(=O)n(-c1ccccc1)c(=S)n2-c1ccccc1	NOMO-1 viab 112
